Source: PubChem BioAssay AID2417 (National Center for Advancing Translational Sciences (NCATS), 2010)
The whole screen tested about 140,000 compounds, of which about 4,300 (3.1%) were called active. About 21% were inconclusive and are not listed.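 The calls were made as follows: active = readout at or below -70, meaning at least 70% loss of cells showing the perinucleolar compartment, a nuclear body marking cancer cells; inconclusive = readout between -30 and a set limit; inactive = the rest.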 Shown is part of a subset that was picked to be rich in actives.

assay: High Content Assay for Compounds that inhibit the Assembly of the Perinucleolar Compartment; settings: PC3M PTB-GFP, PNC prevalence imaging, 16 h; at 10 µM; active compounds read low;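 also: plate controls were DMSO wells for no effect and camptothecin positive control wells for full effect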
Excerpt: High Content Assay for Compounds that inhibit the Assembly of the Perinucleolar Compartment NIH Chemical Genomics Center [NCGC] NIH Molecular Libraries Probe Centers Network [MLPCN] MLPCN Grant: MH082371-01A2 Assay Submitter (PI): Sui Huang, Northwestern University, Feinberg School of Medicine, Cell and Molecular Biology, Chicago, Illinois. The perinucleolar compartment (PNC) is a non-membrane-bound nuclear subdomain that is associated with but structurally distinct from the nucleolus. The PNC is a heritable trait, in which the number of PNCs per cell in daughter cells often mimics that of their mother cells. The PNC is heterogeneous in shape, is stable through interphase, disassembles during mitosis, and reassembles in early G1. The PNC is concentrated with newly synthesized RNA polymerase III (pol III) RNAs (MRP RNA, RNAse P H1 RNA, hY RNAs[hY1, 2, 5], Alu RNA, and SRP [7SL] RNA) and RNA binding proteins (nucleolin, PTB, CUG-BP, KSRP, Raver1, Raver2, and Rod). […] Extensive in vitro studies have shown that the PNC is unique to tumor cells and preferentially forms in tumor cells derived from solid tissues. Examination of cancer cell lines from various origins and malignant capacities has shown that PNC prevalence correlates with the malignancy of tumors and has the potential to be developed as a pan-cancer prognostic marker. […] Although the PNC is associated with a DNA locus and a handful of components have been identified, much remains to be investigated regarding the structure and function of the PNC and its mechanistic link to cancer. We have previously shown that PNC prevalence reduction is a valid strategy to identify compounds that can be used to study the structure and function of the PNC. It is necessary, however, to create a screening platform that is able to test a large number of compounds in an automated fashion. Here we report the development and robustness of an automated whole-cell phenotypic image-based screening assay that is capable of identifying such compounds.
PNC High Content Imaging Assay Procedure: 1. Cells at a density of 75-90% confluency in T175 flasks were harvested using 7 ml TrypLE Express cell dissociation reagent. After dissociation (5 minutes room temperature incubation) 10 ml of complete media was added to the TrypLE/cell suspension. The liquid was transferred to a 50 ml Conical tube and cells were pelleted at 1000 RPM for 5 min. Supernatant was removed and cells were resuspended to a final density of 150-200 cells/ul in complete media. 2. Cells were plated in 5 ul volume (750-1000 cells/well) into 1536 well Black uclear Aurora Low Base plates and allowed to recover and adhere at 37 C in a humidified 5% CO2 incubator for 4 hours. 3. After 4 hour incubation, compound libraries (23 nl of […] in columns 5-48) were transferred to the plates in duplicate using a 1536 well pintool. Camptothecin positive control (59 uM final) was added to column 2 and 1:3 dilutions of camptothecin was added to column 3. DMSO negative controls were present in columns 1 and 4. 4. After a 16 hour incubation in the 37 C incubator, cells were fixed by the addition of 4 ul of 6% EM grade paraformaldehyde (containing 0.1% triton X 100) directly to the cells. The plates were incubated at room temperature for 20 minutes. The liquid was removed using a 32 channel Kalypsys aspirator and the fixed cells were washed twice with 5 ul PBS followed by a final addition of 5 ul PBS containing 1 ug/ml Hoechst 33342. 5. Fixed plates were sealed and sotred at 4C until imaged. 6. Plates were imaged on an InCell 1000 automated microscope using a 20 x objective, a standard FITC filter set, no camera binning, and an exposure time of ~100-150 msec/well. 7. Data analysis. PNC prevalence was determined using the Multitarget analysis module from InCell Workstation software (V3.5 ) and analysis was run on a quad core workstation using the Incell Developer Toolbox (V1.7). […]

Activity change (PNC), negative = inhibition, active:
COc1ccc(NC(=O)c2sccc2SCC#N)cc1 -88.1%
C=C(C)CNC(=S)/N=c1\scc(C)n1CC -100%
CCOC(=O)c1c(-c2ccc(C)cc2C)csc1NC(=O)CSc1nnnn1C -85.2%
CC(=O)Nc1cccc(Oc2cc(C#N)c(C#N)cc2N2CCOCC2)c1 -107%
Cc1cccc(NC(=O)c2sc(-c3ccccc3)nc2-c2ccc([N+](=O)[O-])cc2)c1 -100%
CC(C)C(=O)NC(NC(=S)NC1CCS(=O)(=O)C1)C(Cl)(Cl)Cl (centres undefined) -100%
CN(c1ccc(C(=O)N2CCc3ccccc3C2)cc1)S(C)(=O)=O -100%
CCOC(=O)C1CCN(Cc2coc3ccc(Cl)cc3c2=O)CC1 -80.9%
Cc1cccc(NC(=O)C2CC(=O)OC23CCCC3)c1 (centres undefined) -100%
CC(C)C[C@H](NC(=O)Nc1cccc(C(F)(F)F)c1)C(=O)O -100%
COc1ccc(NC(=O)COC(=O)c2ccc(NS(=O)(=O)/C=C/c3ccccc3)cc2)cc1 -91.4%
CC1=C(C(=O)Nc2ccccc2)C(c2cccs2)C(C#N)=C(SCC#N)N1 (centres undefined) -107%
C=CCn1c(SCc2csc(C)n2)nc2scc(-c3ccc(C)o3)c2c1=O -99.5%
CCn1c(NC(=O)c2nn(C)cc2Br)nc2ccccc21 -114%
CSc1ccccc1NC(=O)c1cc(C2CC2)on1 -108%
O=C(c1ccc2c(c1)OCO2)N1CCOCC1 -100%
CCOC(=O)c1c(-c2cccc(C)c2)csc1NC(=O)c1c(-c2ccccc2)noc1C -101%
Cn1c(=O)n(C)c2cc(C(=O)Nc3ccc4c(c3)OCO4)ccc21 -87%

Activity change (PNC), negative = inhibition, inactive:
Cc1nn(Cc2ccc(F)cc2)c(C)c1NC(=O)c1noc2c1CCc1ccccc1-2 -5.67%
CC(NC(=O)C(=O)NN=C1CCC(C(C)(C)C)CC1)c1ccccc1 (centres undefined) -5.42%
COC(=O)Cc1ccc(NC(=S)NCc2ccccc2)cc1 -25.7%
COc1ccc(NC(=S)NC2CCS(=O)(=O)C2)cc1 (centres undefined) 36.6%
COc1ccc(C2CC(c3cccs3)=NN2C(=O)COC(=O)c2cc3ccccc3cc2O)cc1OC (centres undefined) -16.9%
CC(C)(C)c1ccc(/C=C/C(=O)Nc2ncccn2)cc1 15.2%
CCc1cccc(CC)c1NC(=O)COc1ccccc1C(=O)c1cc(C#N)c(=O)n(C2CCCCC2)c1 -12.2%
CNC(=O)CSc1nnnn1-c1ccc(C)cc1C -10.4%
COc1ccc(C(C(=O)NC2CCCCC2)N(C(=O)Cc2c[nH]c3ccccc23)c2ccccc2)cc1OC (centres undefined) 32.6%
C=CCNC(=O)c1ccccc1NC(=O)c1ccc(Cl)c(S(=O)(=O)Nc2cccc(C)c2C)c1 -8.83%
Cc1ccc2c(c1)C(c1ccccc1)N(C(=O)c1ccc(S(=O)(=O)N3CCOCC3)cc1)CC(=O)N2 (centres undefined) 7.14%
Cc1nc2c(c(=O)n1Cc1ccco1)c1nc3ccccc3nc1n2Cc1ccccc1 32.1%
COc1ccc(C(CC(=O)O)NC(=O)Cc2ccccc2)cc1 (centres undefined) -1.4%
C/C(=N/NS(=O)(=O)c1ccccc1)c1ccc(NC(=O)C(F)(F)F)cc1 8.62%
Cc1cc(Cl)c(S(=O)(=O)N(C)C)cc1OCC(N)=O -29.4%
CCc1ccc(NC(=O)C(C)OC(=O)/C=C/c2cccc([N+](=O)[O-])c2)cc1 (centres undefined) 10.2%
OCCNCCOc1ccc(Cl)c(Cl)c1 32.5%
CCOC(=O)c1c(NC(=O)c2ccc(Br)o2)sc2c1CCCC2 2.82%
COc1ccc(C(=O)NNS(=O)(=O)c2ccc(C)cc2)cc1 -23.7%
CCOC(=O)c1c(C)[nH]c(C(=O)NCc2ccccc2OC)c1C 4.85%
CCOC(=O)NN1C(=O)c2ccccc2NC1c1ccccc1O (centres undefined) 19.7%
COc1ccc2[nH]c(=O)c(CN(Cc3nnnn3CCc3ccccc3)CC3CCCO3)cc2c1 (centres undefined) -7.29%
CC(C)(C)C1CCC(=NNC(=O)c2ccc(Br)o2)CC1 (centres undefined) 30.8%
Cc1ccccc1Nc1nc(N)nc(CSc2ccccc2)n1 -3.06%
C=CCNCCCCOc1ccccc1 -6.05%
CCC(C)(C)C1CCC(=NNC(=O)c2ccc(Br)o2)CC1 (centres undefined) -3.73%
Cc1cccc(C(=O)NC(=S)N2CCN(c3ccc([N+](=O)[O-])cc3)CC2)c1 8.71%
COC(=O)c1ccc(CSc2nc3ccccc3c(=O)n2-c2cccc(OC)c2)o1 7.85%
CC(NC(=O)Nc1ccccc1)c1ccccc1 (centres undefined) -11.3%
Cc1ccn(-c2cccc(-n3ccc(C)n3)n2)n1 -4.25%
COc1cc(CCC(=O)OCC(=O)Nc2cccc(S(N)(=O)=O)c2)cc(OC)c1OC 17.9%
CC1=C[C@H]2Cc3cc(C)cc(C)c3S(=O)(=O)[C@@H]2C=C1 28.1%
Cc1ccccc1NC(=S)N(CCCN1CCOCC1)Cc1cccs1 27.2%
O=C(COc1ccc(Cl)cc1)N1CCN(S(=O)(=O)c2ccc(Cl)cc2)CC1 -28.2%
COCCNC(=O)COc1ccc(C)c(C)c1 -16.6%
CC(C)c1nccn1S(=O)(=O)c1cc([N+](=O)[O-])ccc1Cl 2.64%
COC(=O)/C(C#N)=C/c1occc1C 11.3%
N#Cc1ccc(N2Cc3ccccc3/C2=N/C(=O)Nc2ccc(Cl)cc2)cc1 16.1%
O=C(N/N=C\c1ccc(Br)cc1)c1ccc(Cn2cccn2)o1 -11.4%
O=C(c1ccc(CSc2ccccc2)cc1)N1CCCCCC1 -13.8%
COc1ccc(NC(=O)Nc2ccc3nsnc3c2)cc1 -27.5%
O=C(CC(=O)N/N=C\c1cccc(Cl)c1Cl)NCc1ccccc1 44.3%
CNC(=O)/C(C#N)=C/c1c(F)cccc1Cl 52.2%
CCC(C)NC(=O)c1ccc(N2CCC3(CC2)OCCO3)c([N+](=O)[O-])c1 (centres undefined) 36.6%
COc1ccc(/C=N/Nc2nc3ccccc3c(=O)[nH]2)cc1 25.5%
Cc1cccc(C(=O)NCC(=O)OCC(=O)N2CC3(C)CC2CC(C)(C)C3)c1 (centres undefined) -3.76%
Cc1cc(C)cc(OCC(=O)Nc2nc3ccc([N+](=O)[O-])cc3s2)c1 84.2%
O=C(COC(=O)c1cc(-c2cccs2)nn1-c1ccccc1)Nc1cc([N+](=O)[O-])ccc1Cl 21.6%
O=C(NC(CC(=O)N1CCN(c2ccccc2)CC1)c1ccccc1)c1ccccc1Cl (centres undefined) -9.01%
NS(=O)(=O)c1ccc(NS(=O)(=O)/C=C/c2ccccc2)cc1 -5.65%
COc1ccc(Br)cc1C(=O)Nc1cccc(C)c1C -16.5%
Cc1ccc(S(=O)(=O)NCc2csc(C)n2)c(C)c1 36.5%
O=C(Cc1cc(=O)[nH][nH]1)N/N=C/c1ccccc1[N+](=O)[O-] -21.2%
O=C1NC(=Nc2ccc(Cl)cc2)SC1Cc1cccc(Cl)c1Cl (centres undefined) 66.6%
Cc1ccc(S(=O)(=O)N(NC2=NS(=O)(=O)c3ccccc32)C(=O)c2ccccc2)cc1 35.5%
O=C(Nc1cccc(F)c1)c1ccc(S(=O)(=O)N2CCCC2)cc1 8.69%
COCCOC(=O)C1=C(C)Nc2nc(C)nn2C1c1ccccc1 (centres undefined) -12.5%
CC(=O)Nc1ccc(S(=O)(=O)NC(C)C(=O)OCC(=O)NC2CCCC2)cc1 (centres undefined) 5.59%
COc1ccc(CCNC(=O)COC(=O)C2CCCCC2)cc1 43.3%
O=C(OCC(=O)c1c[nH]c2ccccc12)c1cccc(O)c1 49.4%
COCCNC(=O)c1ccc(N2CCC3(CC2)OCCO3)c([N+](=O)[O-])c1 -24.5%
Cc1nc2sc(C(=O)c3ccccc3)c(N)c2c2c1CCCC2 7.19%
Cc1ccc(C(C)(C)C)c(OCCCCN2CCCC2)c1 -12.5%
O=C(OCN1C(=O)c2ccccc2C1=O)/C(=C\c1ccco1)NC(=O)c1ccccc1 73.8%
COc1cc(C2C(C(=O)Nc3ccccc3OC)=C(C)Nc3ncnn32)ccc1O (centres undefined) 17.6%
O=C(CCc1[nH]c2ccccc2c1Sc1ccccc1)N(CCO)CCO 85.7%
O=C(COC(=O)c1cc([N+](=O)[O-])ccc1NCc1ccccc1)NC1CCCCC1 50.7%
COc1ccccc1C(=O)N1CC2(C)CC1CC(C)(C)C2 (centres undefined) -20.8%
COC(=O)Cc1ccc(N(Cc2ccccc2F)S(=O)(=O)c2ccc(Br)cc2)cc1 -15.9%
CCOC(=O)CSc1nnc(NC(=O)c2cccc(S(=O)(=O)N3CCCCC3)c2)s1 19.2%
CCCOc1ccc(Cn2ccnc2)cc1[N+](=O)[O-] -21.9%
O=C(C(Cl)Cl)N1CCN(c2ccccn2)CC1 42.3%
COc1ccccc1C1SCCN1C(=O)c1ccc([N+](=O)[O-])cc1 (centres undefined) 15%
O=C(NC1CC1)c1cccc(Br)c1 8.13%
Cc1ccccc1C1=NC(C(F)(F)F)(C(F)(F)F)c2c(n(-c3ccc(F)cc3)c(=O)[nH]c2=O)N1 -9.65%
O=C(CN1C(=O)c2cccc3cccc(c23)C1=O)N1CCCCC1 -26%
